PubChem BioAssay AID504339 (National Center for Advancing Translational Sciences (NCATS), 2011)
“And” between values parts separate entries of the source, which are not always exact repeats. Identical values can stand only once. The campaign covered roughly 390,000 compounds. About 17,000 (4.4%) were called active. Another 8% or so got no clear call; they are omitted. This is one part of a sample in which actives are shown more often than they occur. Calls come from the whole dose curve; as a rule, active = well fitted inhibition curve with a large enough effect; inconclusive = small, poorly fitted or top-dose-only effect; inactive = no such curve, though single readings can be large or run the other way. Some structures have more than one record in an assay (separate samples or runs), and their calls can disagree.
% is set by controls: 0 for no effect and ±100 for the full control effect; potency is the fitted concentration of half-maximal effect.
Note: nearly all actives have a fitted effect of over 50% in size.

These compounds were tested against Lysine-specific demethylase 4A (Homo sapiens) (UniProt O75164) (assay: qHTS Assay for Inhibitors of JMJD2A-Tudor Domain). Settings: AlphaScreen JMJD2A-Tudor / H3K4me3 peptide binding; series mostly up to 114 µM; activity change, negative = inhibition: at the top concentration.
Lysine-specific demethylase 4A (Homo sapiens), sequence (O75164 whole entry, looked up, the tested form may be a part): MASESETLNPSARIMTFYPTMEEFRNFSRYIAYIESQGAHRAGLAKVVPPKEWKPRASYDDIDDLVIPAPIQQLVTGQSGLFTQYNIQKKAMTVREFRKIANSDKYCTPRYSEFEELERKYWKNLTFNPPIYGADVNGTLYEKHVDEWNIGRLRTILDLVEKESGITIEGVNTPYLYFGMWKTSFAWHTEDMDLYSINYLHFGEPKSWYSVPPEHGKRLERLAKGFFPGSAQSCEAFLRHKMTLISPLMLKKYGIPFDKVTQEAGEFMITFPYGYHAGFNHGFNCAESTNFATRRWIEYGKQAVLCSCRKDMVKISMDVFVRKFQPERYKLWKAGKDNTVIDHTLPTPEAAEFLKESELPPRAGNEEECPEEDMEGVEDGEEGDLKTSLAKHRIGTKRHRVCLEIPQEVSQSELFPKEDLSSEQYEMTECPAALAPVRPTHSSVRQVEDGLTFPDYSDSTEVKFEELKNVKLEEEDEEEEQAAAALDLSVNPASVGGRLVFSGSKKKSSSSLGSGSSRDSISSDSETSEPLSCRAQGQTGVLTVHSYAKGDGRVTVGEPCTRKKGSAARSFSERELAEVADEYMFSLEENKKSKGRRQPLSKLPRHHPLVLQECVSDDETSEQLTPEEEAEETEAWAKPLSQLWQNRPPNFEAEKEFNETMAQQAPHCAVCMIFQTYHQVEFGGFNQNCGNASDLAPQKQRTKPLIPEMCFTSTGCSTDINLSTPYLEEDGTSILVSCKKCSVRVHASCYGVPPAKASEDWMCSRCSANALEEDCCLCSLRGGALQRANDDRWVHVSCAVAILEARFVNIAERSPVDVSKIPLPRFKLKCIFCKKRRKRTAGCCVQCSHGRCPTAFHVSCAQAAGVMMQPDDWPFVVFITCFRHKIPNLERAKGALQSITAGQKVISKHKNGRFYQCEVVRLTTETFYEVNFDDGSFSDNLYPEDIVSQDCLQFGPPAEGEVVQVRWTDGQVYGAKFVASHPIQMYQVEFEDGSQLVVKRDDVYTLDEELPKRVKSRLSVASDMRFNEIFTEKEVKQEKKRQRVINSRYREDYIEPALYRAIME
With CC(C)c1ccc(NC(=O)c2cc(S(=O)(=O)N3CCc4ccccc4C3)ccc2F)cc1 the “activity change, negative = inhibition” value was -12.2% (inactive). With COc1cccc(NC(=O)Cn2c(=O)cc(C)c3c(C)nn(-c4cccc(F)c4)c32)c1 the “activity change, negative = inhibition” value was -6% (inactive). For COc1cc(OC)c2ccc(=O)oc2c1C(CCN1CCN(c2ccccc2)CC1)c1ccc2c(c1)OCO2 (stereo not given), the Potency was 17.8 µM (active). In the case of Cc1ccccc1CNC(=O)Cn1c(C)c2cnn(-c3ccccc3)c(=O)c2c1C, the “activity change, negative = inhibition” value is reported as -6.71% (inactive). For COc1ccc(OC)c(NC(=O)C2CCCN(S(=O)(=O)c3ccc4c(c3)CCCC(=O)N4)C2)c1 (stereo not given), the “activity change, negative = inhibition” value was -25.2% (inactive). For CCC(=O)N1CCc2cc(Br)cc(S(=O)(=O)CCC(=O)N3CCN(c4ccc(F)cc4)CC3)c21, the “activity change, negative = inhibition” value was -17.4% (inactive). COc1ccc(N2CCN(S(=O)(=O)CCNC(=O)C(c3ccccc3)c3ccccc3)CC2)cc1 was tested, and the “activity change, negative = inhibition” value was -14.1% (inactive). With O=C(c1ccco1)n1nc(-c2ccc(Cl)cc2)nc1NCc1ccccc1 the “activity change, negative = inhibition” value was 3.78% (inactive). With Cc1cccc(Cc2c(C)nc3nc(SCc4ccccc4Cl)nn3c2C)c1 the “activity change, negative = inhibition” value was 13.3% (inactive). Cc1ccc2oc(C(=O)Nc3ccc(S(=O)(=O)N4CCCCCC4)cc3)cc(=O)c2c1 was tested, and the “activity change, negative = inhibition” value was -14.2% (inactive). CCOC(=O)C1=C(CN2CCc3ccccc32)NC(=O)NC1c1cccc([N+](=O)[O-])c1 (stereo not given) was tested, and the Potency was 44.7 µM (active). With Cc1cc(=O)oc2cc(OCC(=O)N3CCN(c4ccc(F)cc4)CC3)c(Cl)cc12 the “activity change, negative = inhibition” value was -18.3% (inactive). In the case of Cc1cccc(NC(=O)COc2ccc(Br)cc2C)n1, the “activity change, negative = inhibition” value is reported as -4.13% (inactive). O=C(CN1c2ccccc2S(=O)(=O)c2ccccc21)Nc1cccc(C(F)(F)F)c1 was tested, and the “activity change, negative = inhibition” value was -25.7% (inactive). For COc1ccccc1OCCCn1c(-c2ccc(Cl)cc2)nc2ccccc2c1=O, the “activity change, negative = inhibition” value was 19% (inactive). C#CCOCCOCCOCCNc1nc(N2CCN(C(=O)C([C@@H](C)CC)n3cc(C(N)COC(=O)C(F)(F)F)nn3)CC2)nc(N2CCN(C(=O)[C@H](CCCCN)n3cc(C(N)CC(C)C)nn3)CC2)n1 (stereo not given in full) was tested, and the Potency was 56.2 µM (active). With O=S(=O)(Nc1cc(Cl)ccc1N1CCOCC1)c1ccccc1Cl the “activity change, negative = inhibition” value was -6.21% (inactive). COc1cccc(C(=O)N(Cc2cccc(Cl)c2)Cc2ccco2)c1 was tested, and the “activity change, negative = inhibition” value was -9.03% (inactive). In the case of COc1cccc(NC(=O)c2ccc3nc(CCc4ccccc4)oc3c2)c1, the “activity change, negative = inhibition” value is reported as -2.56% (inactive). Cc1cccc(OCC(O)CN2CCN(CCN3C(=O)c4cccc5cccc(c45)C3=O)CC2)c1C (stereo not given) was tested, and the Potency was 39.8 µM (active). For CCOC(=O)N1CCc2c(sc3c2c(=O)n(Cc2ccccc2)c(=O)n3CC(=O)Nc2cccc(C)c2)C1, the “activity change, negative = inhibition” value was -3.97% (inactive). CCN1C(=O)c2ccccc2S(=O)c2ccc(C(=O)NCc3ccc(F)cc3)cc21 (stereo not given) was tested, and the “activity change, negative = inhibition” value was 1.68% (inactive). With COc1cc(OC)cc(C(=O)Nc2cc3nn(-c4ccccc4)nc3cc2Cl)c1 the “activity change, negative = inhibition” value was -5.6% (inactive). In the case of O=C1Cc2cc(S(=O)(=O)Nc3ccc(OC(F)(F)F)cc3)cc3c2N1CCC3, the “activity change, negative = inhibition” value is reported as -14.3% (inactive). In the case of COCCCNC(=O)[C@H]1N2C(=O)c3ccccc3C2SC1(C)C (stereo not given in full), the Potency is reported as 22.4 µM (active). In the case of OCc1cnc(SCc2ccc(F)cc2)n1Cc1ccc(F)cc1, the “activity change, negative = inhibition” value is reported as -28.4% (inactive). For CCOC(=O)c1ccc(NC2Nc3cc(C)nn3S2)cc1 (stereo not given), the “activity change, negative = inhibition” value was -23.3% (inactive). In the case of Cc1onc(C(=O)NN)c1-c1csc(COc2ccccc2)n1, the “activity change, negative = inhibition” value is reported as -5.43% (inactive). With COC(=O)c1ccccc1NC(=O)c1ccc(COc2ccccc2Cl)o1 the “activity change, negative = inhibition” value was 15.8% (inactive). CSc1ccc(C2C(C(=O)Nc3ccccc3)=C(C)Nc3nc4ccccc4n32)cc1 (stereo not given) was tested, and the “activity change, negative = inhibition” value was -12.3% (inactive). In the case of CCN1CCN(CCCCOc2ccccc2F)CC1, the Potency is reported as 0.794 µM (active). For COC(=O)c1cc(NC(=O)CCc2c(C)nc3c4c(C)cc(C)nc4nn3c2C)cc(C(=O)OC)c1, the “activity change, negative = inhibition” value was -13.2% (inactive). In the case of Cc1ccc(Cl)cc1-n1ncc2c(N3CCC(C(N)=O)CC3)ncnc21, the “activity change, negative = inhibition” value is reported as -7.65% (inactive). O=C(c1cc(-c2ccc(F)cc2)on1)N1CCN(c2ccc(F)cc2)CC1 was tested, and the Potency was “inactive and 28.2 µM (active)”. In the case of CCOC(=O)c1ccc(NC(=O)CSc2nc3c([nH]c4ccccc43)c(=O)n2C)cc1, the “activity change, negative = inhibition” value is reported as 2.9% (inactive). With Cc1cc(C)c2oc(-c3cccc(NC(=O)c4cccc(F)c4)c3C)nc2c1 the “activity change, negative = inhibition” value was -10.8% (inactive). For CCC(C(=O)Nc1cccc(Cl)c1C)n1nc(-c2ccc(C)cc2)ccc1=O (stereo not given), the “activity change, negative = inhibition” value was 1.57% (inactive). In the case of Cc1c(Cl)cccc1NC(=O)CCS(=O)(=O)c1ccc2c(c1)oc(=O)n2C, the “activity change, negative = inhibition” value is reported as -10.4% (inactive). In the case of COc1ccccc1N1CCN(/N=C\C(Br)=C\c2ccccc2)CC1, the Potency is reported as 39.8 µM (active). In the case of O=C(Cc1ccccc1)Nc1ccc(NC(=O)c2cccnc2)cc1, the “activity change, negative = inhibition” value is reported as -11% (inactive). Cc1ccc2c(c1)c1c(c(=O)n(-c3ccccc3)c(=O)n1CC(=O)c1ccc(Cl)cc1)n2C was tested, and the “activity change, negative = inhibition” value was -6.21% (inactive). With CCCCN(C(=O)C1CCC1)c1c(N)n(Cc2ccccc2)c(=O)[nH]c1=O the “activity change, negative = inhibition” value was -4.03% (inactive). For CC(=O)c1cccc(NC(=O)C2COc3ccccc3O2)c1 (stereo not given), the “activity change, negative = inhibition” value was -2.33% (inactive). With O=C(NCC1CCN(Cc2ccccc2Cl)CC1)Nc1cccc(Cl)c1 the “activity change, negative = inhibition” value was -14.1% (inactive). With O=C(CNC(=O)c1ccc2ccccc2c1)Nc1ncccc1O the Potency was 79.4 µM (active). In the case of N#Cc1c(N2CCCCC2)nc(N)c2c(N)nc(SCC(=O)O)cc12, the Potency is reported as 50.1 µM (active). In the case of Cn1c(SCc2ccc(F)cc2)nnc1-c1ccncc1, the “activity change, negative = inhibition” value is reported as -2.9% (inactive). For COc1ccc(OC)c(-n2c(-c3ccn[nH]3)n[nH]c2=S)c1, the Potency was 50.1 µM (active). For Cc1ccc(CN2C(=O)N/C(=C/c3cc(C)n(-c4ccccn4)c3C)C2=O)cc1, the “activity change, negative = inhibition” value was -23% (inactive). With CCN(CC)c1ccc(NC(=O)Cn2nc3c(cc2=O)CCCC3)c(C)c1 the “activity change, negative = inhibition” value was -23.9% (inactive). For CCOC(=O)C1(CCOc2ccccc2)CCN(Cc2cc(OC)cc(OC)c2)CC1, the “activity change, negative = inhibition” value was -11.6% (inactive). In the case of Cc1ccc(CN(C(=O)c2ccccc2[N+](=O)[O-])c2ccccn2)cc1, the “activity change, negative = inhibition” value is reported as -12.6% (inactive). CCSc1nnc2c(n1)OC(c1ccc(OCC(=O)O)cc1)Nc1ccccc1-2 (stereo not given) was tested, and the “activity change, negative = inhibition” value was -30.4% (inactive). For CCOc1ccccc1NC(=S)N1CCN(c2cccc(C)c2C)CC1, the “activity change, negative = inhibition” value was -24.9% (inactive). In the case of O=C(c1cccc(Br)c1)N1CCN(Cc2cc(=O)n3nc(-c4ccccc4)sc3n2)CC1, the “activity change, negative = inhibition” value is reported as -10.7% (inactive). With C=CCc1ccccc1OCC(O)CN1CCN(CCO)CC1 (stereo not given) the “activity change, negative = inhibition” value was -2.49% (inactive). For CCc1nn(CC(=O)N2CCN(c3ccc(Cl)cc3)CC2)c(=O)c2cc3occc3n12, the “activity change, negative = inhibition” value was -32.2% (inactive). In the case of O=c1cc2nc(-c3ccccc3)nc(SCCOc3ccc(Cl)cc3)n2[nH]1, the Potency is reported as 56.2 µM (active). COc1ccc(CCNC(=O)c2nn(C)c3c2CSc2ccccc2-3)cc1OC was tested, and the “activity change, negative = inhibition” value was -6.95% (inactive). With Cc1ccc(C)c(N2CCN(C(=O)Cn3nc(C)c4sc5ccccc5c4c3=O)CC2)c1 the Potency was 12.6 µM (active). With C[n+]1ccc(/C=C/c2c[nH]c3ccccc23)cc1 the “activity change, negative = inhibition” value was -0.69% (inactive). With Cc1cc(C)c(NC(=O)CN2CCCCCC2)c(C)c1 the “activity change, negative = inhibition” value was -11.4% (inactive). With O=S(=O)(c1ccccc1)c1nc(-c2ccc(Cl)cc2Cl)oc1N1CCCCC1 the “activity change, negative = inhibition” value was -30.6% (inactive). In the case of COc1ccc(Cn2ccnc2SCC(=O)NCc2ccco2)cc1, the “activity change, negative = inhibition” value is reported as -26.8% (inactive). In the case of Cc1ccc(S(=O)(=O)N2CCOCC2)cc1C(=O)Nc1ccccc1N1CCCC1, the “activity change, negative = inhibition” value is reported as -24.7% (inactive). c1ccc(C2CNCc3c2ccc2ccccc32)cc1 (stereo not given) was tested, and the “activity change, negative = inhibition” value was -26.7% (inactive). In the case of COc1ccccc1NC(=O)C(=O)c1cc(C)n(-c2ccccc2F)c1C, the “activity change, negative = inhibition” value is reported as -23.5% (inactive). In the case of CCc1ccc(S(=O)(=O)Nc2cc3c(C(=O)OCc4ccccc4)c(C)oc3c3ccccc23)cc1, the “activity change, negative = inhibition” value is reported as -19% (inactive). With Cc1ccc(F)cc1NC(=O)CCSc1nc(-c2ccco2)cc(C(F)(F)F)n1 the “activity change, negative = inhibition” value was -14.1% (inactive). For O=C(Cn1nc(CNc2ccc(Cl)cc2)[n+]2c1CCCCC2)c1ccc(Cl)cc1, the Potency was 44.7 µM (active).
